{"source": "PubChem BioAssay (Tox21)", "key": {"[1]": {"experiment": "qHTS assay to identify small molecule agonists of the sonic hedgehog signaling (Shh) pathway (AID 1259368);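 also: NIH/3T3-derived 3T3Gli1-Luc cells carrying a stable Gli1-driven firefly luciferase reporter; series mostly up to about 92 µM; nearly all actives have a fitted effect of over 15% in size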", "outline": "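Following a 24 hr incubation with DMSO-dissolved compounds at 37 C, 5% CO2, Gli1-Luc NIH/3T3-derived cells received luciferase reagent for 30 min at room temperature prior to luminescence measurement.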"}, "[2]": {"experiment": "qHTS assay to identify small molecule antagonists of the sonic hedgehog signaling (Shh) pathway (AID 1259369); also: nearly all actives have a fitted effect of over 45% in size; also: potency is read from the fitted curve at half-maximal effect", "outline": "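Read-out is luminescence from a firefly luciferase gene controlled by the Gli1 response element, in 3T3Gli1-Luc cells pre-incubated 4hr then exposed to compounds and conditioned medium for 24hr.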"}, "[3]": {"experiment": "qHTS assay to identify small molecule agonists of the androgen receptor (AR) signaling pathway in the presence of an antagonist - cell viability counter screen (AID 1259379; active = well fitted curve in the direction sought with a large enough effect in the repeat runs; an effect the other way counts as inactive or inconclusive; also: nearly all actives have a fitted effect of over 25% in size; also: potency is read from the fitted curve at half-maximal effect)", "outline": "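Each compound was tested at 15 concentrations on MDA-kb2 cells in the presence of 3.0uM nilutamide. Viability was measured by CellTiter-Fluor fluorescence after a 16 hr incubation at 37C in a CO2-free atmosphere.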"}, "[4]": {"biological_target": "Androgen receptor (Homo sapiens) (UniProt P10275)", "sequence (P10275 whole entry, looked up)": "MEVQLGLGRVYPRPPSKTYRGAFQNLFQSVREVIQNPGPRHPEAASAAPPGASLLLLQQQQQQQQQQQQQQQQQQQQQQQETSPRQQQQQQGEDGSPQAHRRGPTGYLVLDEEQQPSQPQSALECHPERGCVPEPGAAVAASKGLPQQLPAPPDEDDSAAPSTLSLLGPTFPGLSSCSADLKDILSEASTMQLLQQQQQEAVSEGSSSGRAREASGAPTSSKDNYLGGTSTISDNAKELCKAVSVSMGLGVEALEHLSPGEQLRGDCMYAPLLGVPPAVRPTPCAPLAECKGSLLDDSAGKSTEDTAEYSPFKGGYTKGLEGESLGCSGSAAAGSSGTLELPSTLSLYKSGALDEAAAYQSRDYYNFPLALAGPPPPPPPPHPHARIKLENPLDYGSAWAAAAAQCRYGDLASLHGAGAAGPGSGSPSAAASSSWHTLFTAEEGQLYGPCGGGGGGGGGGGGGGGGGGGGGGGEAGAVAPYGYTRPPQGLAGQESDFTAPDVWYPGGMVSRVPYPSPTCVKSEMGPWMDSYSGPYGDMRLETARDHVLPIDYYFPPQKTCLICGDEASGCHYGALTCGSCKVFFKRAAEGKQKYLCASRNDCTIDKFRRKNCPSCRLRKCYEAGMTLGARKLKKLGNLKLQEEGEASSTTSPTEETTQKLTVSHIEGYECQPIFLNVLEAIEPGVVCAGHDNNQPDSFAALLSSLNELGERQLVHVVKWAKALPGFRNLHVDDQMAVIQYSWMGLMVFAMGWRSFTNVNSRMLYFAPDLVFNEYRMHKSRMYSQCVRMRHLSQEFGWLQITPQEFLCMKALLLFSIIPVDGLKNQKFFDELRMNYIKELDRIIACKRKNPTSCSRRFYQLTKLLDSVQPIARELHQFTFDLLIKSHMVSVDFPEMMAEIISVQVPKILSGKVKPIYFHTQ", "experiment": "qHTS assay to identify small molecule agonists of the androgen receptor (AR) signaling pathway in the presence of an antagonist (AID 1259381); also: nearly all actives have a fitted effect of over 15% in size", "outline": "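Plated MDA-kb2 cells (3,000/well) were pre-incubated 5hr, given nilutamide (3.0uM final) or buffer, then dosed with compounds in DMSO at 15 concentrations. Luciferase activity was quantified by luminescence after 16hr at 37C.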"}, "[5]": {"experiment": "qHTS assay to identify small molecule antagonists of the estrogen receptor beta (ER-beta) signaling pathway - cell viability counter screen (AID 1259382; active = well fitted curve in the direction sought with a large enough effect in the repeat runs; an effect the other way counts as inactive or inconclusive; also: series mostly up to about 92 µM; nearly all actives have a fitted effect of over 55% in size)", "outline": "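CellTiter-Glo ATP luminescence measured after the LiveBLAzer read in the same wells; ER-beta-UAS-bla HEK293T cells, 16 hr compound treatment with 1nM 17-beta-estradiol agonist at 37C, 5% CO2.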"}, "[6]": {"experiment": "qHTS assay to identify small molecule agonists or antagonists of the thyroid stimulating hormone receptor (TSHR) signaling pathway - wild type cell line counter screen (AID 1259384)", "outline": "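Counter screen in untransfected Hek293: compounds (15-point titration, triplicate) plus phosphodiesterase inhibitor Ro20-1724 added after 18 h plating; 30 min RT. Intracellular cAMP via competitive d2/cryptate immunoassay, 1 h incubation.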"}, "[7]": {"experiment": "qHTS assay to identify small molecule agonists of the estrogen receptor beta (ER-beta) signaling pathway - cell viability counter screen (AID 1259380; active = well fitted curve in the direction sought with a large enough effect in the repeat runs; an effect the other way counts as inactive or inconclusive; also: nearly all actives have a fitted effect of over 30% in size)", "outline": "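Compounds dissolved in DMSO were pin-transferred onto ER-beta-UAS-bla HEK293T cells that had settled 6 hr, and exposure ran 16 hr at 37C. Following the reporter read, CellTiter-Glo luminescence after 30 min at room temperature indicated cytotoxicity.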"}, "[8]": {"biological_target": "Estrogen receptor (Homo sapiens) (UniProt P03372)", "sequence (P03372 whole entry, looked up)": "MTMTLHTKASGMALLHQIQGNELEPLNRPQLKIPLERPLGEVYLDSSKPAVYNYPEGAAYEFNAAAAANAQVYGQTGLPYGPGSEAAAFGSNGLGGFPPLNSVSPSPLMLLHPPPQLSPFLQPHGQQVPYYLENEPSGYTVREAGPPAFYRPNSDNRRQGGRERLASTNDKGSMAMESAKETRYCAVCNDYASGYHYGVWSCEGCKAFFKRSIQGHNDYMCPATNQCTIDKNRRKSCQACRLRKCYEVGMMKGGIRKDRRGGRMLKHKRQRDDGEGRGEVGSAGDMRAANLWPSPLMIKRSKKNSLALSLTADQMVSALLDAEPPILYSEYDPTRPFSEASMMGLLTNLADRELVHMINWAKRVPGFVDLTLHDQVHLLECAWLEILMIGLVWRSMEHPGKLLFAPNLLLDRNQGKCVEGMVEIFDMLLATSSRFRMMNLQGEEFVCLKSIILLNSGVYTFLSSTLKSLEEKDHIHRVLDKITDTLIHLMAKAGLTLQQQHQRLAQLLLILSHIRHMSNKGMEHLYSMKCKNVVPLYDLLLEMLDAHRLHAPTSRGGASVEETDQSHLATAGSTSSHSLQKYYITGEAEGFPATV", "experiment": "qHTS assay to identify small molecule agonists of the estrogen receptor alpha (ER-alpha) signaling pathway in the presence of an antagonist (AID 1259383); also: top concentration of the series differs between compounds; nearly all actives have a fitted effect of over 15% in size", "outline": "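Luminescent ERE-luciferase reporter, VM7Luc4E2 cells (endogenous ER-alpha); 10.0nM ICI-182,780 final; 15-point compound titration; 22hr at 37C; ONE-Glo, 30min RT.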"}, "[9]": {"biological_target": "Estrogen receptor beta (Homo sapiens) (UniProt Q92731)", "sequence (Q92731 whole entry, looked up)": "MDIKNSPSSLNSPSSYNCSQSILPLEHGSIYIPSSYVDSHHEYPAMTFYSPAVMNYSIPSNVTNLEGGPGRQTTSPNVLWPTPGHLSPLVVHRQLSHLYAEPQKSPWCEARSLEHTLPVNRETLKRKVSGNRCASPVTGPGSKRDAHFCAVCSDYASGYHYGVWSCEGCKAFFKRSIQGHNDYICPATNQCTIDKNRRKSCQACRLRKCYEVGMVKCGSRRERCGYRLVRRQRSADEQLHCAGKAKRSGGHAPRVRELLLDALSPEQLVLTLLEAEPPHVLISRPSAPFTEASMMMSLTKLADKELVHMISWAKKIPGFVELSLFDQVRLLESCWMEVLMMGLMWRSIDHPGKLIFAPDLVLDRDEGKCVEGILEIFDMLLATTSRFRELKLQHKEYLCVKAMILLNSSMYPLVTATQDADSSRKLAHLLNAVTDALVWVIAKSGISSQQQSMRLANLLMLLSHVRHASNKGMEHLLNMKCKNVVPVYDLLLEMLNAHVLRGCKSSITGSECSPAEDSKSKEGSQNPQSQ", "experiment": "qHTS assay to identify small molecule agonists of the estrogen receptor beta (ER-beta) signaling pathway (AID 1259377; active = well fitted activation curve with a large enough effect in the signal ratio in the repeat runs, not every such curve was filed as active; the % refers to the signal ratio)", "outline": "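A UAS-controlled beta-lactamase reporter in ER-beta-UAS-bla HEK293T cells reports receptor activation. Compounds act for 16 hr at 37C in 2% charcoal-stripped serum, and a FRET substrate is read by fluorescence after 2 hours.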"}, "[10]": {"biological_target": "Estrogen receptor beta (Homo sapiens) (UniProt Q92731)", "experiment": "qHTS assay to identify small molecule antagonists of the estrogen receptor beta (ER-beta) signaling pathway (AID 1259378; active = well fitted inhibition curve with a large enough effect in the signal ratio in the repeat runs, not every such curve was filed as active; the % refers to the signal ratio)", "outline": "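Antagonist mode: compounds added to beta-lactamase reporter HEK293T ER-beta-UAS cells stimulated with E2 (1nM final), 16 hr at 37C. LiveBLAzer B/G FRET substrate, 2 hours room temperature, fluorescence read-out.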"}}, "note": "Records with an inconclusive call do not appear. Entries that show only a call come without a potency. Activity calls are given as the source filed them. Unless noted, calls follow the shape of the full dose curve.", "data": [{"smiles": "O=C(Nc1ccccc1)Nc1ccnc(Cl)c1", "values": [{"measurement": "Potency", "setting": "[1]", "result": "inactive"}, {"measurement": "Potency", "setting": "[2]", "result": "2.17 µM (active)"}, {"measurement": "Potency", "setting": "[3]", "result": "61.1 µM (active)"}, {"measurement": "Potency", "setting": "[4]", "result": "inactive"}, {"measurement": "Potency", "setting": "[5]", "result": "inactive"}, {"measurement": "outcome", "setting": "[6]", "result": "inactive"}]}, {"smiles": "CNP(=O)(OC)Oc1ccc(C(C)(C)C)cc1Cl", "note": "(stereo unspecified)", "values": [{"measurement": "Potency", "setting": "[1]", "result": "inactive"}, {"measurement": "Potency", "setting": "[2]", "result": "27.3 µM (active)"}, {"measurement": "Potency", "setting": "[3]", "result": "inactive"}, {"measurement": "Potency", "setting": "[7]", "result": "inactive"}, {"measurement": "Potency", "setting": "[5]", "result": "inactive"}, {"measurement": "Potency", "setting": "[8]", "result": "inactive"}, {"measurement": "outcome", "setting": "[6]", "result": "inactive"}]}, {"smiles": "CC(Cl)Cl", "values": [{"measurement": "Potency", "setting": "[1]", "result": "inactive"}, {"measurement": "Potency", "setting": "[9]", "result": "inactive"}, {"measurement": "Potency", "setting": "[10]", "result": "inactive"}, {"measurement": "Potency", "setting": "[3]", "result": "inactive"}, {"measurement": "Potency", "setting": "[7]", "result": "inactive"}, {"measurement": "Potency", "setting": "[5]", "result": "inactive"}, {"measurement": "Potency", "setting": "[8]", "result": "inactive"}]}, {"smiles": "C=CC(C)=O", "values": [{"measurement": "Potency", "setting": "[1]", "result": "inactive"}, {"measurement": "Potency", "setting": "[2]", "result": "inactive"}, {"measurement": "Potency", "setting": "[3]", "result": "inactive"}, {"measurement": "Potency", "setting": "[7]", "result": "inactive"}, {"measurement": "Potency", "setting": "[5]", "result": "inactive"}, {"measurement": "Potency", "setting": "[8]", "result": "inactive"}, {"measurement": "outcome", "setting": "[6]", "result": "inactive"}]}, {"smiles": "CC(Cl)C(C)Cl", "note": "(stereo unspecified)", "values": [{"measurement": "Potency", "setting": "[1]", "result": "inactive"}, {"measurement": "Potency", "setting": "[9]", "result": "inactive"}, {"measurement": "Potency", "setting": "[10]", "result": "inactive"}, {"measurement": "Potency", "setting": "[3]", "result": "inactive"}, {"measurement": "Potency", "setting": "[7]", "result": "inactive"}, {"measurement": "Potency", "setting": "[5]", "result": "inactive"}, {"measurement": "Potency", "setting": "[8]", "result": "inactive"}]}, {"smiles": "CCC(COC(=O)c1cc(OC)c(OC)c(OC)c1)(c1ccccc1)N(C)C", "note": "(stereo unspecified)", "values": [{"measurement": "Potency", "setting": "[1]", "result": "inactive"}, {"measurement": "Potency", "setting": "[9]", "result": "inactive"}, {"measurement": "Potency", "setting": "[10]", "result": "inactive"}, {"measurement": "Potency", "setting": "[3]", "result": "inactive"}, {"measurement": "Potency", "setting": "[7]", "result": "inactive"}, {"measurement": "Potency", "setting": "[5]", "result": "inactive"}]}, {"smiles": "CCOS(C)(=O)=O", "values": [{"measurement": "Potency", "setting": "[1]", "result": "inactive"}, {"measurement": "Potency", "setting": "[2]", "result": "inactive"}, {"measurement": "Potency", "setting": "[3]", "result": "inactive"}, {"measurement": "Potency", "setting": "[7]", "result": "inactive"}, {"measurement": "Potency", "setting": "[5]", "result": "inactive"}, {"measurement": "outcome", "setting": "[6]", "result": "inactive"}]}]}
